Experimental data from PubChem BioAssay (NCI).
The panel holds about 83,000 compounds, 20% with a hit somewhere; the sample as a whole holds those more often.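 A percent growth of 40 corresponds to 60% growth inhibition; 0 means no net growth; -100 means all cells died. Active threshold: below 10.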 Values without a mark were called inactive. Calls of active or inactive are those of the source.

Columns and labels:
Experiment in all cases: NCI-60 one-dose screen, 48 h (100 = growth as untreated, 0 = no growth, -100 = all killed)
Conditions in all cases: 10 µM unless noted
NCI-H23 lung = test system: NCI-H23 lung
NCI-H226 lung = test system: NCI-H226 lung
NCI-H322M lung = test system: NCI-H322M lung
HOP-62 NSCLC = test system: HOP-62 NSCLC
NCI-H460 lung = test system: NCI-H460 lung
HOP-92 NSCLC = test system: HOP-92 NSCLC
NCI-H522 lung = test system: NCI-H522 lung
A549/ATCC NSCLC = test system: A549/ATCC NSCLC
786-0 renal = test system: 786-0 renal
COLO 205 colon = test system: COLO 205 colon

Structure (SMILES) | growth (NCI-H23 lung) | growth (NCI-H226 lung) | growth (NCI-H322M lung) | growth (HOP-62 NSCLC) | growth (NCI-H460 lung) | growth (HOP-92 NSCLC) | growth (NCI-H522 lung) | growth (A549/ATCC NSCLC) | growth (786-0 renal) | growth (COLO 205 colon)
O=C(CSc1nnc(-c2ccc(Cl)c(Cl)c2)n1-c1ccccc1)Nc1ccc(C(=O)/C=C/c2ccc(Cl)cc2)cc1 | 95.4% | 89.1% | 96.9% | 91.1% | 99.5% | 80.7% | 64.7% | 68.9% | 88.6% | 93.3%
CCOC(=O)c1c(Nc2nc3ccccc3s2)sc2c1CCC(=O)C2 | 26.3% | 91.9% | 85% | 66.4% | 34% | 85.4% | 8.13% (active) | 68.8% | 66% | 65.9%
CN(C)CCCN(CCC1CCCCC1)CCC1CCCCC1 | 66.4% | 94.8% | 80.1% | 64.3% | -2.63% (active) | 28.8% | 48.8% | 52.5% | 56.2% | -54.4% (active)
Cc1nc2ccccc2c(/C=C/c2ccc(Br)cc2)c1C(=O)/C=C/c1ccccc1 | 8.31% (active) | 25.1% | 35.3% | -35.1% (active) | -56.4% (active) | 53.1% | -34.9% (active) | 14.8% | 2.23% (active) | -29.5% (active)
Cn1cc(-c2ccc3occ(-c4cccc(-c5ccncc5)c4)c3n2)cn1 | 19.5% | 33.6% | 34.3% | 13.9% | 13.5% | 50.6% | -18.5% (active) | 17.7% | 17.7% | 14.7%
O=c1[nH]c(CN2CCN(c3ccccc3)CC2)nc2c(Br)cc(Br)cc12 | 98.4% | 93.4% | 112% | 101% | 100% | 131% | 103% | 101% | 103% | 104%
CN1CCN(Cc2ccc(NC(=O)c3cncc(C#Cc4cnc(N)c5ccc(C#N)cc45)c3)cc2C(F)(F)F)CC1 | -22% (active) | -35.1% (active) | 26.6% | 2.55% (active) | -49.3% (active) | -15.2% (active) | 5.63% (active) | -53% (active) | -71.8% (active) | -71.9% (active)
O=C1NCCS(=O)(=O)/C1=C\C=C\c1cccc(C(F)(F)F)c1 | 22.3% | 31.6% | 63.4% | 35.8% | 50.1% | 100% | 16.9% | 39.4% | 20.1% | 25.2%
O=C(Nc1ccc2c(c1)-c1ccccc1C2)C1CC(=O)N(c2ccc3c(c2)OCO3)C1 (stereo not given) | 51.6% [50 µM] | 30.2% [50 µM] | 55.9% [50 µM] | 70.7% [50 µM] | 32.9% [50 µM] | 65% [50 µM] | 77.5% [50 µM] | 66.7% [50 µM] | 30.9% [50 µM] | 86.2% [50 µM]
CC(C)n1cc(C2=C(c3cccc4ccccc34)C(=O)NC2=O)c2cc(Br)ccc21 | 49% | 37.8% | 87.5% | 78.5% | 67.5% | 158% | 79.9% | 60.5% | 54.9% | 62.2%
[2H]C([2H])([2H])Oc1ccc(/C=C/C(=O)/C=C(O)/C=C/c2ccc(OC([2H])([2H])[2H])c(OC([2H])([2H])[2H])c2)cc1OC([2H])([2H])[2H] | 34.3% | 70.6% | 103% | 47.7% | 46.7% | 72.7% | 14.8% | 32.4% | 48.9% | 30.4%
CCOC(=O)CC1C(CNC(=O)NC)OC(n2cnc3c(NC(=O)Nc4ccccc4)ncnc32)C1O[Si](C)(C)C(C)(C)C (stereo not given) | 91.7% | 75.9% | 90.5% | 78.9% | 47.6% | 63.1% | 80.2% | 22.4% | 76.1% | 43%
CC(=O)OCCOc1cc(Cl)c(Cl)cc1Cl | 97.4% | 101% | 112% | 103% | 109% | 82.3% | 86.6% | 90.8% | 100% | 121%
